Laboratory results: PubChem BioAssay (NCI)
About 79,000 compounds went through this panel and 15% of them were active in at least one assay; those are over-represented in the sample as a whole. Calls of active or inactive are those of the source. Rule as the data show it: active = growth inhibition above about 70%; inactive = the rest.

Tests used:
[1] = NCI Yeast Anticancer Drug Screen. Data for the rad50 strain (AID 155);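 also: 0% = growth of vehicle-only cultures of the same strain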; conditions: S. cerevisiae rad50 strain growth inhibition; at 50.0 µM; hits give high values
Summary of the method: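 Cells are treated with compound, grown, and their growth is then scored against vehicle-only cultures of the same repair-deficient yeast strain.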

[2] = NCI Yeast Anticancer Drug Screen. Data for the mec2-1 strain (AID 157); conditions: S. cerevisiae mec2-1 strain, at 50.0 µM, hits give high values
Summary of the method: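 Readout is yeast growth inhibition, normalised to vehicle-treated controls, in the mec2-1 strain exposed to compound.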

[3] = NCI Yeast Anticancer Drug Screen. Data for the sgs1 mgt1 strain (AID 161);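 also: 0% = growth of cultures given vehicle only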; conditions: S. cerevisiae sgs1 mgt1 strain, at 50.0 µM, hits give high values
Summary of the method: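 Growth of a repair-deficient yeast mutant was monitored after compound treatment and expressed as inhibition relative to vehicle-treated cultures.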

[4] = NCI Yeast Anticancer Drug Screen. Data for the cln2 rad14 strain (AID 165);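 also: 0% = growth equal to vehicle treated cultures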; conditions: S. cerevisiae cln2 rad14 strain, at 50.0 µM, hits give high values
Summary of the method: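 Relative to vehicle controls, growth inhibition of compound-treated cln2 rad14 yeast was recorded.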

[5] = NCI Yeast Anticancer Drug Screen. Data for the bub3 strain (AID 167); conditions: S. cerevisiae bub3 mutant strain, at 50.0 µM, hits give high values
Summary of the method: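 Part of a panel of yeast mutants defective in DNA damage repair or cell cycle regulation. Each strain is grown with compound, and inhibition is calculated relative to solvent-treated cultures.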

[6] = NCI Yeast Anticancer Drug Screen. Data for the mlh1 rad18 strain (AID 175); conditions: S. cerevisiae mlh1 rad18 strain growth inhibition; at 50.0 µM; hits give high values
Summary of the method: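 Test agents were incubated with a yeast strain of defined genotype (DNA damage repair defect). Inhibition of growth was derived by comparison with vehicle-exposed cultures.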

Measured: growth inhibition

CCOc1ccc(/C=N/NC(=O)CCCCCCCCC(=O)N/N=C/c2ccc(OCC)c(OC)c2)cc1OC
inactive: [1] -25.6% | [2] -5.1% | [3] -27.1% | [4] -27.6% | [5] -1.45% | [6] -8.35%

Cc1ccc(N2C(=O)/C(=C/c3ccc(N(CCC#N)CCC#N)cc3)N=C2COc2ccc(Cl)cc2Cl)cc1
inactive: [1] -0.2% | [2] -26.9% | [3] -7.25% | [4] -17.8% | [5] -36.1% | [6] -25.9%

COC1OC2COC(C)(C)OC2C1OS(=O)(=O)c1ccc(C)cc1 (stereo unspecified)
inactive: [1] -1.75% | [2] 12.6% | [3] 6.4% | [4] -17.1% | [5] -0.5% | [6] 29.6%

C=C(C)/C=C/S(=O)c1ccccc1 (stereo unspecified)
inactive: [1] -3.3% | [2] -2.85% | [3] 10.3% | [4] -5.35% | [5] -16.4% | [6] -5.15%

CC(=O)c1cc(C)c(O)c(C)c1
inactive: [1] -4.25% | [2] -8.8% | [3] 0.05% | [4] -4.05% | [5] -6.75% | [6] -5.55%

CC(C)Oc1ccc(N2C(=O)C(C)CNC2=S)cc1 (stereo unspecified)
inactive: [1] -13.9% | [2] -1.9% | [3] -1.3% | [4] 4.9% | [5] 6.4% | [6] -8.55%

Cc1cc(C)c2ccc(=O)[nH]c2n1
inactive: [1] -2.8% | [2] -9% | [3] 2.6% | [4] -3.05% | [5] 8.75% | [6] 8.2%

O=C1NC2=NN=C(c3ccc(Br)cc3)CN2NC12c1ccccc1-c1ccccc12
inactive: [1] -21.6% | [2] -15.8% | [3] -13.8% | [4] 21.6% | [5] -14.2% | [6] 4.2%

COc1cc([C@@H]2c3cc4c(cc3[C@@H](Nc3ccccc3C(=O)c3ccccc3)[C@H]3COC(=O)[C@H]23)OCO4)cc(OC)c1OC
inactive: [1] 9.35% | [2] 9.95% | [3] -18.5% | [4] 13.2% | [5] 1.05% | [6] -34.5%

COc1cc2oc(=O)ccc2cc1CC=C(C)C
inactive: [1] -16.1% | [2] -26.2% | [3] -4.1% | [4] -6.35% | [5] 2.95% | [6] -21.8%

CCCCCCC1CCC(OC(C)=O)CC1 (stereo unspecified)
inactive: [1] 5.65% | [2] -4% | [3] -1.1% | [4] -0.9% | [5] 1.7% | [6] 0.55%

c1ccc(CSC2(SCc3ccccc3)CCCC2)cc1
inactive: [1] -7.3% | [2] -19.3% | [3] -22.6% | [4] 11.8% | [5] -1.1% | [6] -4.45%

COC(=O)C(=O)c1c(C(=O)OC)nc2nnc(N)n2c1-c1ccc(O)c(OC)c1
inactive: [1] 0.5% | [2] -11.9% | [3] -2.65% | [4] -31.8% | [5] 16.5% | [6] -9.9%

O=C(OCCCCNC1CCCCC1)c1ccc([N+](=O)[O-])cc1
inactive: [1] 9.65% | [2] 3% | [3] -7.05% | [4] -7.3% | [5] -13.6% | [6] 5.25%

CNc1ccccc1C(=O)N/N=C\c1ccc(Cl)cc1Cl
inactive: [1] -7.75% | [2] -4.9% | [3] -1.3% | [4] -2.85% | [5] -10.1% | [6] -5.15%

O=C(O)COc1c(F)cc(F)cc1Cl
inactive: [1] 18.1% | [2] 1.9% | [3] 18.4% | [4] -1.05% | [5] 12% | [6] 7.35%

CC(=O)OC1COC(n2c(=S)n(-c3ccccc3)c(=O)c3cc(Br)ccc32)C(OC(C)=O)C1OC(C)=O (stereo unspecified)
inactive: [1] 1.9% | [2] -5.4% | [3] 8.45% | [4] 15.8% | [5] -3.85% | [6] -11.9%

CCCC(CCCC(=O)O)C(=O)O (stereo unspecified)
inactive: [1] -4% | [2] -9.8% | [3] 0.95% | [4] -8.2% | [5] 11.9% | [6] 6.1%

COC(=O)C1(CC(=O)c2ccccc2)NC(=S)NC(=O)C1C#N (stereo unspecified)
inactive: [1] 1.85% | [2] -13.9% | [3] -24.4% | [4] -15.8% | [5] -33.5% | [6] -3.35%

C/C=C(\CC)C(C#N)O[Si](C)(C)C (stereo unspecified)
inactive: [1] 13.2% | [2] 4.4% | [3] 1.45% | [4] 6.5% | [5] 10% | [6] -24.6%

O=C(N(CCc1ccc(O)cc1)Cc1ccc2c(c1)OCO2)C(F)(F)F
active: [1] 98% | [2] 96.8% | [3] 92.4% | [4] 92.4% | [5] 97.2% | [6] 98.6%

COc1ccc(N2CCN(CC(O)COc3ccc(Cl)cc3)CC2)cc1 (stereo unspecified)
active: [1] 70.8% | [3] 75%
inactive: [2] 18.9% | [4] 14.9% | [5] 13.8% | [6] 28.5%

Cc1ccc2c(c1)C(C(C)C)CCC2(C)C (stereo unspecified)
inactive: [1] 5.3% | [2] -8.1% | [3] 2.95% | [4] 4.85% | [5] -0.6% | [6] 0.7%

COc1cccc(CN(CC(=O)O)S(=O)(=O)c2ccc(C)cc2)c1
inactive: [1] -6.2% | [2] 11.3% | [3] -1% | [4] -46.6% | [5] -23.6% | [6] 6.85%

CC1(C)CC(=O)C=C(NCCCCCCCCNC2=CC(=O)CC(C)(C)C2)C1
inactive: [1] -0.25% | [2] 19.8% | [3] 5.7% | [4] 6.45% | [5] 5% | [6] 9.8%

CC1=CC(=Nc2ccc(N(C)C)cc2)C(C)=CC1=O
inactive: [1] -11.1% | [2] -28.3% | [3] -2.4% | [4] -30.6% | [5] 5.4% | [6] -4.35%

COc1ccc2c(c1CCl)C(=O)OC2
inactive: [1] 13.6% | [2] -9.1% | [3] -2.05% | [4] -20.6% | [5] 12.2% | [6] -1.05%

Cn1c(=O)c2[nH]c(N/N=N/c3nncs3)nc2n(C)c1=O
inactive: [1] -67.5% | [2] -117% | [3] -51.9% | [4] -19.8% | [5] -19.4% | [6] -117%

Cc1ccccc1N1C(=O)/C(=C/c2ccc(N(CCC#N)CCC#N)cc2)N=C1c1cc([N+](=O)[O-])ccc1Cl
inactive: [1] 4.65% | [2] 1.7% | [3] 26.1% | [4] 7.1% | [5] -1.7% | [6] 6.2%

CCCCCCCCCCCC(=O)O
inactive: [1] -0.85% | [2] 0.7% | [3] 25.6% | [4] -7.45% | [5] 10.1% | [6] 19.2%

N#Cc1nccc2ccccc12
inactive: [1] 12.2% | [2] -13.3% | [3] -13.1% | [4] -29.1% | [5] -1.4% | [6] -13.4%

O=C(N/N=C\c1ccc2c(c1)OCO2)c1ccc2c(c1)OCO2
inactive: [1] 0.7% | [2] 0.05% | [3] 1.85% | [4] -15.2% | [5] 5.05% | [6] 0.55%

O=C(O)c1cc(C2CC2)nc2ccccc12
inactive: [1] -1% | [2] 1.6% | [3] 0.55% | [4] -0.95% | [5] -14.6% | [6] 24.6%

O=C1c2ccccc2C(=O)c2c1c([N+](=O)[O-])c1c(c2[N+](=O)[O-])OCO1
inactive: [1] 7.15% | [2] 0.15% | [3] 21.8% | [4] -0.15% | [5] 14.1% | [6] 31.2%

CN(CCc1ccccn1)c1ccc2c(c1)C(=O)c1ccccc1-2
inactive: [1] 46.9% | [2] 13.4% | [3] -1.8% | [4] -13.1% | [5] -2.7% | [6] 9.85%

BrC1(Br)C2COCOCC21 (stereo unspecified)
inactive: [1] -9.6% | [2] -1.4% | [3] -1.05% | [4] 0.55% | [5] -4.75% | [6] 8.05%

CN(C)c1ccc(C(Cc2ccccc2)C2NC(=S)NC2=O)cc1 (stereo unspecified)
inactive: [1] -6% | [2] -34.5% | [3] 11.2% | [4] 11.3% | [5] 7.7% | [6] -40.5%

COc1ccc(C(=O)Cc2ccc3ccccc3n2)cc1
inactive: [1] -4.75% | [2] 16.7% | [3] -6.8% | [4] -24.9% | [5] -10.8% | [6] 4.45%

CCCC(=O)C(CC)C(=O)OCC (stereo unspecified)
inactive: [1] -8.7% | [2] -1.35% | [3] -3% | [4] -9.8% | [5] -0.25% | [6] 11.4%

CCOC1NC(=O)c2ccccc21 (stereo unspecified)
inactive: [1] 22.1% | [2] 6.15% | [3] 5.85% | [4] 22.2% | [5] 19.1% | [6] 12.8%

CN1CNc2nc(N)n(C)c(=O)c2C1
inactive: [1] 11.2% | [2] -4.7% | [3] 11.4% | [4] 11.8% | [5] -6.5% | [6] 8.2%
